# High-throughput results: PubChem, National Center for Advancing Translational Sciences (NCATS)
# A selection: hits, their analogues and other compounds. The true share with any hit is near 12%.
# BAZ2B inh = inhibitors of human BAZ2B bromodomain. Q9UIF8. AlphaScreen BAZ2B-H3K14Ac peptide displacement. Potency, µM (top dose mostly 114 µM), for inactives: at the highest dose activity change, negative = inhibition, actives largely listed as inhibitors. actives 4.4% (n = 360,000); further: on the % scale 0 is the no-effect control and ±100 the full control effect; nearly all actives have a fitted effect of over 60% in size
#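 Compounds, titrated to a top concentration of 110 uM, were incubated 30 min at room temperature with preformed BAZ2B/acetyl-K14 H3 peptide complex (50 nM each). Proximity signal was measured by AlphaScreen after 20 min with beads.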
# L3MBTL1 block = blocks human L3MBTL1 | Q9Y468 | AlphaScreen L3MBTL1–H3K9me1 peptide binding | Potency, µM (doses to about 57.1 µM), inactives show at the top dose activity, negative = inhibition, most hits filed as inhibitors | actives 0.66% (n = 230,000); further: on the % scale 0 is the no-effect control and ±100 the full control effect; nearly all actives have a fitted effect of over 60% in size
#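 First, the protein-peptide complex forms for 30 min at room temperature (L3MBTL1 50 nM, biotinylated H3K9me1 peptide 75 nM). Next, compounds are pin-transferred and incubated 30 min. Finally, AlphaScreen beads are added and read after 30 min.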
# JMJD2A Tudor = JMJD2A Tudor domain (human) inhibition | O75164 | AID 504339 | AlphaScreen JMJD2A-Tudor / H3K4me3 peptide binding | Potency, µM (doses to about 114 µM), without a hit: at the highest dose activity change, negative = inhibition, hits mostly inhibitors | actives 4.4% (n = 390,000); further: on the % scale 0 is the no-effect control and ±100 the full control effect; nearly all actives have a fitted effect of over 50% in size
# HP1b binding inh = HP1-beta chromodomain-methylated histone interaction inhibition; AlphaScreen HP1-beta / biotin-H3K9me3 peptide binding; Potency, µM (top dose mostly 114 µM), for inactives: top-dose activity change, negative = inhibition, hits mostly inhibitors; actives 0.56% (n = 390,000); further: nearly all actives have a fitted effect of over 70% in size
# Target sequence (P83916 whole entry, looked up): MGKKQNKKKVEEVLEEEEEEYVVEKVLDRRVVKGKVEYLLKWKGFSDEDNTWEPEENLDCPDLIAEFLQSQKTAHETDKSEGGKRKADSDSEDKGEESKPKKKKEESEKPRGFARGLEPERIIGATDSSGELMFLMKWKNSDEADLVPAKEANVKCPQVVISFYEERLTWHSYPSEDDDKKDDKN
#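 Compound inhibition of the preformed complex between 50 nM HP1-beta and 50 nM biotinylated H3K9me3 peptide was read by AlphaScreen. Buffer was PBS pH 7.4 with 0.01% Tween-20. Incubations ran 30 min at room temperature, with 10 ug/mL donor/acceptor beads.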
# Sfp inh = blocks B. subtilis Sfp PPTase activity; Q9F4F7; Biochemical Sfp PPTase activity, qHTS; Potency, µM, without a hit: largest response in the series, negative = inhibition, usual class: inhibitors; actives 3.5% (n = 310,000); AID 1490;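 further: the enzyme is Sfp with the accession as filed and its product quenches rhodamine fluorescence; 0% = enzyme reaction without inhibitor and -100% = no enzyme wells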
#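 Compounds were incubated with enzyme (final 15 nM) for 15 min at room temperature before substrate addition started the reaction. Fluorescence at 525 nm excitation, 598 nm emission was recorded immediately and after 30 minutes.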
# G9a block = inhibitors of human histone lysine methyltransferase G9a; G9a H3K9 monomethylation, AlphaScreen, 2 h; Potency, µM (highest dose often 102 µM), for the others: at the highest dose activity, negative = inhibition, actives largely listed as inhibitors; actives 8.8% (n = 350,000); AID 504332; further: on the % scale 0 is the no-effect control and ±100 the full control effect; nearly all actives have a fitted effect of over 75% in size
# Target sequence (Q96KQ7 913-1193 limits assumed): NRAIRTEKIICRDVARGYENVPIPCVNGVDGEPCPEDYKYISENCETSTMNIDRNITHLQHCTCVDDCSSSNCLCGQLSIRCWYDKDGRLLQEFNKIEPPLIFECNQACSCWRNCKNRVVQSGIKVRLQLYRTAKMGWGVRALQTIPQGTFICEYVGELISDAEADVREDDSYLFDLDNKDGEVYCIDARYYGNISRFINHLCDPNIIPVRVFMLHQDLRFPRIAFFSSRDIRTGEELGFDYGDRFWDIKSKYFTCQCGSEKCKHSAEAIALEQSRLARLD
#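 Using a bead-based AlphaScreen, monomethylated H3K9 product from 2 h room-temperature reactions (G9a 20 nM, peptide 500 nM, SAM 20 uM) was detected with 0.5 ug/mL rabbit anti-H3K9me1 antibody.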
# Active calls of the source: *; u = inconclusive; x = not tested or not shown; [ ] = another dose, or the depositor's remark. The call rests on the fitted dose curve; in most records, active means well fitted curve in the direction sought with a large enough effect; inconclusive means small, poorly fitted or top-dose-only effect, or another doubt; inactive means no such curve, though single readings can be large; an effect the other way counts as inactive or inconclusive. Potency means the concentration at half of the fitted maximal effect.
SMILES,BAZ2B inh,L3MBTL1 block,JMJD2A Tudor,HP1b binding inh,Sfp inh,G9a block
C[N+](C)(C)CCCCCCC(=O)/C=N/O,-39.0%,2.5%,u,4.4%,1.0%,u
O=c1[nH]cc(N2CCCCCC2)c(=O)[nH]1,0.7%,x,-1.3%,50.2%,-3.7%,50.1µM*
CCOC(=O)c1c(NC(=S)Nc2ccc(OCC)cc2)sc2c1CCN(C)C2,u,-23.2%,-16.5%,-10.1%,15.8µM*,50.1µM*
CCCCCC(=O)N1c2ccccc2C(C)(c2ccccc2)CC1(C)C (stereo not drawn),55.0%,x,39.8%,81.3%,x,38.0%[59 µM]
COc1ccc(C2c3cc(OC)c(OC)cc3CC(=O)N2c2ccc(C)cc2)cc1 (stereo not drawn),-26.7%,x,-28.8%,12.8%,x,-26.9%[59 µM]
Clc1nc(Cl)nc(N(c2ccccc2)c2ccccc2)n1,79.4µM*,2.3%,25.1µM*,5.4%,-24.9%,50.1µM*
C[n+]1nc(Nc2cccc3ccccc23)sc1-c1ccc(C(=O)O)cc1,-0.1%,x,x,x,-16.1%,1.7%[12.7 µM]
COc1cccc(/C=C/C(=O)OCC(=O)Nc2cccc(S(=O)(=O)N3CCCCC3)c2)c1OC,-3.0%,-3.0%,-23.3%,22.6%,1.0%,70.8µM*
Cc1sc2nc(CSc3ccc([N+](=O)[O-])cc3)[nH]c(=O)c2c1C,-2.2%,7.7%,x,x,50.1µM*,u
COc1cccc(NC(=O)CSc2nnc(-c3ccco3)c(-c3ccco3)n2)c1,50.1µM*,x,44.7µM*,u,10µM*,2.82µM*
COc1ccc(CN(C)CC(=O)Nc2sc3c(c2C#N)CCC3)cc1OC,u,u,-24.2%,15.5%,7.4%,u
CC(C)(C)c1ccc(O)c(N=Cc2cc3c(cc2[N+](=O)[O-])OCO3)c1,50.1µM*,-1.6%[2.29 µM],u,u,-24.2%,5.9%[0.501 µM]
CCOC(=O)c1cnc2ccc(OCC)cc2c1NCc1ccccc1,141.1%,85.0%,157.4%,308.0%,31.6µM*,100.6%[59 µM]
COC(=O)c1cc(NS(=O)(=O)c2cc(Br)cc3c2N(C(C)=O)CC3)cc(C(=O)OC)c1,70.8µM*,x,4.5%,36.6%,x,-14.0%[59 µM]
O=C(CSc1nnc(-c2ccccc2)c(-c2ccccc2)n1)Nc1ncc(Cl)cc1Cl,u,-18.5%,-12.7%,8.9%,-26.0%,14.1µM*
Cc1cc(N(CCO)CCO)nc(-n2nc(C)cc2C)n1,-15.0%,1.3%,u,52.3%,0.0%,39.8µM*
CC(OC(=O)CCC1CCCCC1)C(=O)Nc1ccc(S(N)(=O)=O)cc1 (stereo not drawn),7.4%,-10.7%,-15.9%,11.5%,x,56.2µM*
COc1cc(OC)c(-c2sc(Nc3ccccc3)n[n+]2-c2ccc(F)cc2)cc1OC,-6.7%,-1.3%,-12.1%,40.9%,11.0%,-20.6%
NS(=O)(=O)c1ccc(NC(=O)CSC2CCCCC2)cc1,-0.5%,-1.9%,28.2µM*,-18.0%,13.3%,u
CCOc1cc(N2CCOCC2)c(OCC)cc1NC(=O)c1oc2ccccc2c1C,x,-3.0%,-19.9%,-1.6%,3.6%,-7.2%
Cc1c(NC(=O)Nc2ccc(Cl)c(Cl)c2)sc(=S)n1C,x,x,u,-8.6%,x,x
O=C(c1cc2nc(-c3ccco3)cc(C(F)(F)F)n2n1)N1CCN(c2ccccc2)CC1,u,-8.6%,-27.0%,10.6%,-14.6%,44.7µM*
Cc1ccc(OCC(=O)Nc2ccc3nn(-c4ccc(Cl)cc4)nc3c2)cc1,-3.8%,x,-19.0%,-0.8%,x,1.9%[59 µM]
COc1ccc(Nc2nnc(SC(C(=O)Nc3cc(C)ccc3C)c3ccccc3)s2)cc1 (stereo not drawn),-18.7%,-1.9%,-16.8%,2.4%,10.7%,50.1µM*
CCCCCCCCOc1ccccc1C(=O)Nc1ccc(C(=O)OCC[N+](C)(CC)CC)cc1,x,x,x,x,39.8µM*,-6.1%[12.7 µM]
SMILES,BAZ2B inh,L3MBTL1 block,JMJD2A Tudor,HP1b binding inh,Sfp inh,G9a block
O=C(Nc1nnc(-c2ccco2)o1)c1ccc(S(=O)(=O)N2CCCC2)cc1,x,x,-8.4%,48.2%,16.1%,u
Cc1cc2nc(-c3ccc(OCc4ccccc4F)cc3)cc(C(F)(F)F)n2n1,6.3%,x,16.8%,78.3%,x,18.3%[59 µM]
O=S(=O)(c1ccc(NC(=S)NN=C(Cc2ccccc2)Cc2ccccc2)cc1)N1CCOCC1,50.1µM*,-3.1%,-9.0%[11.4 µM],-19.7%,u,x
Cc1cc(C)nc(NN2C(=O)/C(=C/c3ccc(O)cc3)SC2=S)n1,u,-5.2%,u,-2.0%,-27.2%,28.2µM*
CC1=C(C(=O)Nc2cccc(C(F)(F)F)c2)C2(CCN(C(C)C)CC2)OC1=O,4.8%,x,-5.8%,29.7%,x,1.3%[59 µM]
CC1CCCCC1NC(=O)CCCCCn1c(=S)[nH]c2ccsc2c1=O (stereo not drawn),-1.1%,x,3.1%,34.4%,2.9%,28.2µM*
C=CCCC(=O)Nc1nc(C)c(-c2csc(Nc3ccc(Cl)cc3Cl)n2)s1,u,-18.1%,u,u,-22.1%,7.08µM*
Cc1ccc(-c2csc(NC(=O)Cc3ccc(F)cc3)n2)o1,-32.8%,x,-32.3%,u,12.6µM*,10µM*
Cc1c(C#N)c2ccccc2n1C,-1.1%,x,-4.1%,37.2%,2.0%,26.0%
Cc1ccc(C)c(N2CCN(C(c3ccc(F)cc3)c3nnc(-c4ccccc4)o3)CC2)c1 (stereo not drawn),-38.6%,x,u,4.2%,x,u
O=C(CSc1nn(-c2ccccc2)c(=S)s1)NC(=O)NCc1ccco1,u,x,-27.8%,7.6%,-11.0%,14.1µM*
Cc1ccc(C2CC(=O)NC(SCCC(C)C)=C2C#N)cc1 (stereo not drawn),-3.3%,x,-1.4%,u,44.7µM*,31.6µM*
CCOC(=O)N1CCN(C(=O)CSc2nc(-c3cccc(C)c3)ns2)CC1,-5.1%,2.0%,31.6µM*,-5.4%,35.5µM*,31.6µM*
COc1ccc(CN2CCC3C=CCC(C(=O)O)C3C2=O)cc1OC (stereo not drawn),x,x,-7.6%,28.7%,2.4%,x
Cc1ccc(-c2nn(-c3ccc(F)cc3)cc2C(=O)N(C)CC(=O)Nc2ccc(N3CCOCC3)cc2)cc1,-5.2%,-6.3%,-6.5%,10.3%,x,39.8µM*
CCOc1ccc(CCNC(=O)c2ccc(-c3nc(COc4ccc(C)cc4)c(C)o3)cc2)cc1,2.7%,x,-8.7%,18.7%,x,11.1%[59 µM]
O=C(NC1CC(=O)N(c2ccc(Cl)cc2)C1)c1ccc(S(=O)(=O)N2CCCC2)cc1 (stereo not drawn),3.1%,x,-18.8%,47.2%,x,3.1%[59 µM]
CCOc1ccc(C(=O)N2CCC(c3nc4ccccc4o3)CC2)cc1,-4.8%,x,-17.9%,9.2%,x,-6.6%[59 µM]
